VACV mCherry inh: vaccinia inhibition (mCherry reporter); Vaccinia virus mCherry reporter infection, fluorescence; Potency, µM (series often up to 36.5 µM), without a hit: top-dose activity change, negative = inhibition, most hits filed as inhibitors; hit rate 0.63% among 310,000; calls by dose curve; tested in A549 cells; note: potency is the fitted concentration of half-maximal effect; nearly all actives have a fitted effect of over 35% in size
HCMV inh: inhibitors of human cytomegalovirus. HFF cells, HCMV-luciferase reporter, 72 h; stronger effect = lower value. activity change, negative = inhibition, % at 57.5 µM. hit rate 4.5% among 410,000; in the data active = activity change below about -60%; inconclusive = no clear call, values can overlap the other calls; inactive = above about -39%
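Human foreskin fibroblasts infected with luciferase-reporter HCMV at MOI 1 PFU/cell, compounds at two doses. Luciferase measured 72 h post infection; normalized to buffer-only basal and Salinomycin (10uM) controls.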
HCV inhibitor: HCV inhibition | Huh7.5.1 HCVcc-Cre infection, luciferase reporter, 44 h | Potency, µM (doses to about 41.8 µM), without a hit: top-dose activity change, negative = inhibition, actives largely listed as inhibitors | hit rate 3.4% among 340,000 | AID 651820; active = well fitted inhibition curve with a large enough effect; inconclusive = small, poorly fitted or top-dose-only effect, or another doubt; inactive = no such curve, though single readings can be large or run the other way; note: potency is the fitted concentration of half-maximal effect
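Infectious HCV cell culture screen: compound-treated cells (1,000/well, pre-plated 4 h) are infected with HCVcc-Cre at roughly 0.5 moi and grown 44 h. Infection is quantified by luciferase signal after 15 min substrate incubation at room temperature.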
Lassa entry inh: inhibitors of Lassa virus binding or cell entry. Lassa virus pseudotype entry inhibition, cell reporter. Potency, µM (series often up to 37.9 µM), inactives show at the highest dose activity change, negative = inhibition, hits mostly inhibitors. hit rate 1.2% among 300,000. AID 540256; calls by dose curve; tested in HEK293 cells; note: potency is the fitted concentration of half-maximal effect; nearly all actives have a fitted effect of over 50% in size
VACV Venus inh: inhibitors of vaccinia virus (Venus reporter); Potency, µM (highest dose often 36.5 µM), for the others: at the top dose activity change, negative = inhibition, actives largely listed as inhibitors; Vaccinia virus Venus reporter expression, fluorescence; hit rate 0.46% among 330,000; calls by dose curve; tested in A549 cells; note: potency is the fitted concentration of half-maximal effect; nearly all actives have a fitted effect of over 30% in size
Marburg entry inh: Marburg virus entry inhibition | Marburg virus pseudotyped entry inhibition, cell reporter | AID 540276 | hit rate 1.8% among 300,000 | Potency, µM (series often up to 37.8 µM), for inactives: top-dose activity change, negative = inhibition, most hits filed as inhibitors; calls by dose curve; tested in HEK293 cells; note: potency is the fitted concentration of half-maximal effect
Starred values were filed as active, the others as inactive; [ ] = remark or other dose. Rows were chosen to be rich in hits. Some 7.8% of all compounds tested hit in one or more screens of this group. % is set by controls: 0 for no effect and ±100 for the full control effect.

How did COc1ccccc1C1CN(CC(=O)N2CCC(C(O)c3ccccn3)CC2)Cc2ccccc2O1 (stereo not drawn) do in these assays?
VACV mCherry inh: -23%; VACV Venus inh: -15%

Results for CC(=O)NC1=CC(=O)c2nonc2C1=O ?
VACV mCherry inh: 1.6µM*; VACV Venus inh: 1.8µM*

How did O=C(COc1ccc(/C=N/NC(=O)c2cc3ccccc3o2)cc1Br)Nc1ccccc1 do in these assays?
VACV mCherry inh: inconclusive; HCMV inh: -100*; HCV inhibitor: inconclusive; Lassa entry inh: inconclusive; VACV Venus inh: inconclusive; Marburg entry inh: inconclusive

What do the screens show for `C[C@@](N)(Cc1ccc(O)c(O)c1)C(=O)O`?
VACV mCherry inh: inactive; VACV Venus inh: -9%; Marburg entry inh: inconclusive

How did Cn1c(C(=O)NCc2cccs2)cc2oc3ccccc3c21 do in these assays?
VACV mCherry inh: 10µM*; HCMV inh: -80*; HCV inhibitor: inconclusive; Lassa entry inh: 0.5µM*; VACV Venus inh: -2%; Marburg entry inh: 0.45µM*

How did Cc1csc2nc(COc3ccc(NC(=O)COc4ccc(F)cc4)cc3)cc(=O)n12 do in these assays?
VACV mCherry inh: -7%; HCMV inh: -20; Lassa entry inh: -4%[46.1 µM]; VACV Venus inh: -12%; Marburg entry inh: -13%[46.1 µM]

How did CCOC(=O)c1c(-c2ccccc2)oc2ccc(OCC)cc12 do in these assays?
VACV mCherry inh: inconclusive; HCMV inh: -9; HCV inhibitor: inconclusive; Lassa entry inh: -7%; VACV Venus inh: -17%; Marburg entry inh: -25%[46.1 µM]

What do the screens show for `COc1ccccc1N=c1scc(-c2ccc(S(=O)(=O)N3CCCC3)cc2)n1C`?
VACV mCherry inh: -19%[7.34 µM]; HCMV inh: -97*; Lassa entry inh: inconclusive; VACV Venus inh: inconclusive

How did CN(C(=O)COC(=O)c1ccc(C(C)(C)C)cc1)C1CCS(=O)(=O)C1 (stereo not drawn) do in these assays?
VACV mCherry inh: -14%; HCMV inh: -35; HCV inhibitor: 20%; Lassa entry inh: -11%; VACV Venus inh: -13%; Marburg entry inh: 4%

How did O=C(Nc1ccccc1)Nc1ccccc1Br do in these assays?
VACV mCherry inh: -9%; HCMV inh: -32; HCV inhibitor: -9%; Lassa entry inh: inconclusive; VACV Venus inh: -15%; Marburg entry inh: -22%

Results for COc1ccc(CCNC(=O)c2ccc3c(c2)CCN3S(=O)(=O)c2ccccc2)cc1 ?
VACV mCherry inh: -17%; HCMV inh: inconclusive; Lassa entry inh: inconclusive; VACV Venus inh: -10%; Marburg entry inh: -22%[46.1 µM]

How did C=CCC[C@@H](Cc1ccc(F)cc1)C(=O)OCCNC(=O)[C@@H](CC=C)CC(=O)N(CCO)Cc1ccccc1 do in these assays?
VACV mCherry inh: -2%; HCMV inh: -1; HCV inhibitor: 10µM*; VACV Venus inh: inconclusive

What do the screens show for `CCOC(=O)CSC1=C(C#N)C(c2ccc(C)o2)CC(=O)N1` (stereo not drawn)?
VACV mCherry inh: -20%; HCMV inh: -84*; HCV inhibitor: inconclusive; VACV Venus inh: inconclusive

What do the screens show for `CC1CCCN(CCCNC(=O)c2ccc3c(c2)N(Cc2ccc(Cl)cc2)C(=O)c2ccccc2S3(=O)=O)C1` (stereo not drawn)?
VACV mCherry inh: -25%; HCMV inh: -100*; Lassa entry inh: inconclusive; VACV Venus inh: -25%; Marburg entry inh: inconclusive

How did CC1=C(C(=O)Nc2cccc(C(F)(F)F)c2)C2(CCCCC2)OC1=O do in these assays?
VACV mCherry inh: -4%; HCMV inh: 14; Lassa entry inh: -10%[46.1 µM]; VACV Venus inh: -7%; Marburg entry inh: inconclusive

Results for NC(=O)c1ccc(N2CCN(c3ccc(O)cc3)CC2)c([N+](=O)[O-])c1 ?
VACV mCherry inh: inconclusive; HCMV inh: -66*; HCV inhibitor: inconclusive; Lassa entry inh: -30%; VACV Venus inh: -20%; Marburg entry inh: inconclusive

What do the screens show for `Cc1ccc(CNC(=O)CCCN2C(=O)c3cccnc3Oc3ccc(Cl)cc32)cc1`?
VACV mCherry inh: -9%; HCMV inh: 0; Lassa entry inh: 11%[46.1 µM]; VACV Venus inh: -6%

What do the screens show for `CC(=O)N[C@@H](C)c1nc2ccccc2n1CCCN1CCN(c2nc(-c3ccc(C)cc3)cs2)CC1`?
VACV mCherry inh: inconclusive; HCMV inh: -68*; HCV inhibitor: 3.5µM*; VACV Venus inh: inconclusive

What do the screens show for `Clc1cccc(N2CCN(c3nc4ccccc4n4nnnc34)CC2)c1`?
VACV mCherry inh: -6%; HCMV inh: 7; Lassa entry inh: 27%[46.1 µM]; VACV Venus inh: 2%; Marburg entry inh: -5%[46.1 µM]

What do the screens show for `Cc1cccc(NC(=O)CSc2nnc(CNC(=O)c3ccc(S(=O)(=O)N(C)C)cc3)n2-c2cccc(C)c2)c1`?
VACV mCherry inh: -2%; HCMV inh: -14; HCV inhibitor: inconclusive; Lassa entry inh: 14µM*; VACV Venus inh: -10%; Marburg entry inh: -36%

How did Cc1ccccc1OCCCCn1nnc2sc3c(c2c1=O)CCC(C)C3 (stereo not drawn) do in these assays?
VACV mCherry inh: -8%; HCMV inh: 15; Lassa entry inh: inconclusive; VACV Venus inh: -1%; Marburg entry inh: 0%[46.1 µM]

How did CC(=O)Nc1cccc(C(=O)NCc2ccc3c(c2)CCN3C(C)=O)c1 do in these assays?
VACV mCherry inh: -19%; HCMV inh: -9; Lassa entry inh: -1%[46.1 µM]; VACV Venus inh: -17%

What do the screens show for `Cn1c(=O)c(=O)n(C)c2cc(S(=O)(=O)N3CCN(c4ccccc4)CC3)ccc21`?
VACV mCherry inh: -25%; HCMV inh: -36; Lassa entry inh: 14%[46.1 µM]; VACV Venus inh: -24%; Marburg entry inh: 2%[46.1 µM]

What do the screens show for `COc1ccccc1CC(=O)Nc1cccc(S(=O)(=O)N2CCOCC2)c1`?
VACV mCherry inh: -12%; HCMV inh: 1; HCV inhibitor: inconclusive; Lassa entry inh: -8%; VACV Venus inh: -10%; Marburg entry inh: 9%

Results for CCOc1ccccc1C1C(C(=O)Nc2ccccc2)=C(C)Nc2nc(SCC(=O)c3ccc(C)cc3)nn21 (stereo not drawn) ?
VACV mCherry inh: -30%; HCMV inh: -72*; Lassa entry inh: 9%[46.1 µM]; VACV Venus inh: -23%

What do the screens show for `CCCOc1ccc(C2C(=O)N(C3CCCCCC3)CC(=O)N2CCCOCC)cc1OC` (stereo not drawn)?
VACV mCherry inh: -11%; HCMV inh: -31; Lassa entry inh: -16%[46.1 µM]; VACV Venus inh: -4%

Results for CCCCC(=O)NC(c1cccc([N+](=O)[O-])c1)c1ccc2cccnc2c1O (stereo not drawn) ?
HCMV inh: -103*; HCV inhibitor: inconclusive

Results for Cc1c(NC(=S)N/N=C\c2ccccc2O)c(=O)n(-c2ccccc2)n1C ?
VACV mCherry inh: 13µM*; HCMV inh: -27; HCV inhibitor: inconclusive; Lassa entry inh: -19%; VACV Venus inh: inconclusive; Marburg entry inh: -17%

How did CC(C)(C)C1CCC(CN2C(Nc3ccccc3)=NC[C@@H]2Cc2ccccc2)CC1 (stereo partly drawn) do in these assays?
VACV mCherry inh: inconclusive; HCMV inh: -76*; HCV inhibitor: inconclusive; VACV Venus inh: inconclusive

Bioassay records (PubChem BioAssay)
